Reference: PubChem BioAssay
Values joined by “and” are separate entries in the source; they are usually repeats but may differ in a detail not shown here. Identical values can stand only once. Active and inactive are the calls of the source.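 How the source made its calls: active means thallium flux through the channel raised or lowered by more than 3 SD from vehicle-only wells, actives on both sides; inactive means the rest.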

system: not listed separately; assay: CRL1545 cell growth, single agent and combined, cisplatin and BGB IC20 combos (AID 1671464); conditions: CRL1545 osteosarcoma cells, single agent, at 0.05 µM, stronger effect = higher value;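 further: cells exposed to compound for 96 hours before readout; 0% = vehicle DMSO and 100% = high DMSO killing control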

inhibition, -9.97% and 20.9%:
CCCCCCNC(=O)n1cc(F)c(=O)[nH]c1=O

inhibition, 10.6% and 46.1%:
Cn1cnc([N+](=O)[O-])c1Sc1ncnc2nc[nH]c12

inhibition, -3.52%:
O=c1[nH]cc(F)c(=O)[nH]1

inhibition, 3.45% and -1.09%:
CCn1cc(C(=O)O)c(=O)c2cc(F)c(N3CCN(C)CC3)cc21

same assay, conditions: CRL1545 osteosarcoma cells, single agent, at 5 µM, stronger effect = higher value

inhibition, 15.8%:
O=c1[nH]cc(F)c(=O)[nH]1

inhibition, -27.1% and 1.32%:
CCn1cc(C(=O)O)c(=O)c2cc(F)c(N3CCN(C)CC3)cc21

inhibition, 25.6% and 21%:
Cn1cnc([N+](=O)[O-])c1Sc1ncnc2nc[nH]c12

inhibition, -10.7% and 10.5%:
CCCCCCNC(=O)n1cc(F)c(=O)[nH]c1=O

system: F380Y; assay: BK channel mutant inhibitors and activators – cell-based, U2OS BacMam, thallium flux, beta subunits, selectivity assay, profiling panel (AID 1259406); conditions: U2OS BacMam BK variants, at 30 µM;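 further: initial slope of Thallos dye fluorescence rise after thallium is added; log ratio against the mean of 0.3% DMSO vehicle wells on the same plate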

Log fold change Tl+ flux, inactive:
O=c1[nH]cc(F)c(=O)[nH]1 -0.0334
CCc1nc(N)nc(N)c1-c1ccc(Cl)cc1 0.0572
CCc1cccc2c3c([nH]c12)C(CC)(CC(=O)O)OCC3 (configuration not stated) 0.0338
Nc1ncn([C@@H]2O[C@H](CO)[C@@H](O)[C@H]2O)c(=O)n1 -0.0337
Cc1ccccc1C(OCCN(C)C)c1ccccc1 (configuration not stated) 0.0933 and 0.0755
Cc1ccc(C)c(OCCCC(C)(C)C(=O)O)c1 0.0531
NC(=O)c1cnccn1 -0.0194
CCCCCCNC(=O)n1cc(F)c(=O)[nH]c1=O -0.0314
COC1=CC(=O)C[C@@H](C)[C@]12Oc1c(Cl)c(OC)cc(OC)c1C2=O 0.00739
Cc1ncc([N+](=O)[O-])n1CC(C)O (configuration not stated) -0.058
N[C@@H](C(=O)N[C@@H]1C(=O)N2C(C(=O)O)=C(Cl)CS[C@H]12)c1ccccc1 -0.0277
CO[C@@]1(NC(=O)Cc2cccs2)C(=O)N2C(C(=O)O)=C(COC(N)=O)CS[C@@H]21 0.0585
CN(C)CCOC(c1ccc(Cl)cc1)c1ccccn1 (configuration not stated) 0.0898
Cc1onc(-c2c(Cl)cccc2Cl)c1C(=O)N[C@@H]1C(=O)N2[C@@H]1SC(C)(C)[C@@H]2C(=O)O 0.01
COc1cc2nc(N(C)CCCNC(=O)C3CCCO3)nc(N)c2cc1OC (configuration not stated) 0.0271
NS(=O)(=O)c1cc(C2(O)NC(=O)c3ccccc32)ccc1Cl (configuration not stated) -0.0172
CN(C)CCc1c[nH]c2ccc(C[C@H]3COC(=O)N3)cc12 0.0506
Cc1ccc(-c2cc(C(F)(F)F)nn2-c2ccc(S(N)(=O)=O)cc2)cc1 0.057
O=S(=O)(O)CCS -0.0468
C/C=C/C(=O)N(CC)c1ccccc1C 0.0255
COc1ccc(OC)c(C(O)CNC(=O)CN)c1 (configuration not stated) -0.028
Cn1cnc([N+](=O)[O-])c1Sc1ncnc2nc[nH]c12 -0.0816
c1ccc2[nH]c(-c3cscn3)nc2c1 -0.0155
NC(=O)N1c2ccccc2CC(=O)c2ccccc21 -0.0346
Cc1cn([C@H]2C[C@H](N=[N+]=[N-])[C@@H](CO)O2)c(=O)[nH]c1=O -0.00123
CN(CCOc1ccc(CC2SC(=O)NC2=O)cc1)c1ccccn1 (configuration not stated) -0.00159 and 0.0548
COc1ccccc1OCC(O)COC(N)=O (configuration not stated) 0.00752
OC(CCN1CCCC1)(c1ccccc1)C1CCCCC1 (configuration not stated) 0.0696
O=C1C(CCS(=O)c2ccccc2)C(=O)N(c2ccccc2)N1c1ccccc1 (configuration not stated) -0.0134
COC(=O)Nc1nc2ccc(C(=O)c3ccccc3)cc2[nH]1 -0.0365
CCn1cc(C(=O)O)c(=O)c2cc(F)c(N3CCN(C)CC3)cc21 -0.0273
NCc1ccc(S(N)(=O)=O)cc1 0.0308
CC(C)(C)NCC(O)COc1cccc2c1C[C@H](O)[C@H](O)C2 (some centres not stated) 0.0119
NS(=O)(=O)c1cc2c(cc1Cl)NC=NS2(=O)=O 0.0512

Log fold change Tl+ flux, active:
OCCN1CCN(CCCN2c3ccccc3Sc3ccc(C(F)(F)F)cc32)CC1 0.235
CN[C@H]1CC[C@@H](c2ccc(Cl)c(Cl)c2)c2ccccc21 0.286 and 0.195
CCCNCC(O)COc1ccccc1C(=O)CCc1ccccc1 (configuration not stated) 0.197
CN1CCCC(n2nc(Cc3ccc(Cl)cc3)c3ccccc3c2=O)CC1 (configuration not stated) 0.248
Clc1ccc2c(c1)C(N1CCNCC1)=Nc1ccccc1O2 0.111
